Assay outcomes deposited in PubChem by National Center for Advancing Translational Sciences (NCATS).
This is a sample that favours compounds with a hit; in the whole collection about 11% have one here.
HCV inh: HCV inhibition; Huh7.5.1 HCVcc-Cre infection, luciferase reporter, 44 h; Potency, µM (highest dose often 41.8 µM), for the others: at the highest dose activity change, negative = inhibition, actives largely listed as inhibitors; 340,000 tested, 3.4% active
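Infectious HCVcc-Cre (~0.5 moi) was added to cells just after compound, with cells seeded 4 h earlier at 1,000 per well. Luciferase activity after 44 h culture reported infection; substrate was incubated 15 min at room temperature before reading.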
AMA1-RON2 inh: inhibitors of Plasmodium falciparum AMA1-RON2 interaction; 360,000 tested, 0.2% active; Potency, µM (doses to about 58.2 µM), inactives show top-dose activity change, negative = inhibition, hits mostly inhibitors; AlphaScreen AMA1-biotinylated RON2 peptide binding;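 further: 0% = vehicle wells and -100% = peptide control; nearly all actives have a fitted effect of over 45% in size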
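AMA1 (3D7) with his tag at 25 nM final met compounds first, then biotinylated RON2 peptide at 25 nM; detection used donor plus acceptor beads, 10 µg/mL apiece, read by AlphaScreen after 30 min at room temperature.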
Pf growth 48h: inhibits P. falciparum growth in the first generation, 48 h | P. falciparum luciferase growth in erythrocytes, 48 h | Potency, µM (titrated, usually from 28.7 µM), for inactives: top-dose activity change, negative = inhibition, most hits filed as inhibitors | 310,000 tested, 5.9% active | AID 504832
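In quantitative HTS format, infected erythrocytes bearing luciferase-reporter parasites were treated for a single generation at 37 C. Luminescence after adding detection reagent served as the growth measure.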
Pf growth 96h: inhibits malaria parasite growth, 96 h | P. falciparum luciferase reporter growth, 96 h | Potency, µM (titrated, usually from 28.7 µM), inactives show at the top dose activity change, negative = inhibition, hits mostly inhibitors | 320,000 tested, 6.9% active
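Delayed-death screen, second-generation endpoint: infected erythrocytes, 2% hematocrit, 0.05% parasitemia final; 96 hours at 37 C, 5% CO2; luciferase detection reagent; luminescence decrease equals reduced growth.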
The depositor's hits bear a star; ? = inconclusive; nt = no result given; [ ] = remark or other dose. The call rests on the fitted dose curve; in most records, active means well fitted curve in the direction sought with a large enough effect; inconclusive means small, poorly fitted or top-dose-only effect, or another doubt; inactive means no such curve, though single readings can be large; an effect the other way counts as inactive or inconclusive. Unless noted, on the % scale 0 is the no-effect control and ±100 the full control effect; potency means the concentration at half of the fitted maximal effect.

SMILES	HCV inh	AMA1-RON2 inh	Pf growth 48h	Pf growth 96h
CN(CC(=O)Nc1ccccc1C(F)(F)F)C(=O)COc1ncnc2ccccc12	7%	-8%	-6%	17%
COc1ccc2c(c1)OC[C@H]1[C@H]2N2C(=O)CN(CCc3c[nH]c4ccccc34)C(=O)[C@@]2(C)[C@H]1c1ccccc1	?	-5%	12µM*	4.7µM*
CC12CCC(C(=O)OC3CCCCC3)(OC1=O)C2(C)C (stereo unspecified)	24%	-3%	31%	12µM*
O=C(NCc1ccccn1)c1ccc(Cl)s1	3%	31%	nt	10%
O=C(NNc1ccc(Cl)cc1)C1CCC1	21%	2%	?	?
COc1ccc(/C(C)=N/NC(=O)c2ccc(N(C)C)cc2)cc1	-10%	-11%	?	0.59µM*
O=C(N[C@@H](Cc1ccccc1)c1nc2ccccc2[nH]1)c1cc([N+](=O)[O-])ccc1Cl	-3%	-1%	15µM*	?
C=C1N(c2ccccc2)C(=O)OC1(C)C	18%	1%	11%	13%
CNC(=O)COC(=O)c1cc(=O)[nH]c2ccccc12	19%	0%	26%	0%
CC(/C=C/c1ccc(Cl)o1)=C\C(=O)O	12%	5%	14%	1.5µM*
CN(c1ccccc1)C1CCCCC1NS(=O)(=O)c1ccc(Cl)cc1 (stereo unspecified)	?	-11%	6.6µM*	?
CC(=O)N(CCCc1ccc(C(C)(C)C)cc1)CCCN(C)C	7.9µM*	-7%	?	7%
COc1ccc(NC(=O)C2CCN(S(=O)(=O)c3c(C)noc3/C=C/N(C)C)CC2)cc1	12%	-14%	?	-26%
CCC(C)(C(=O)NC1CCCC1)N(Cc1ccco1)C(=O)c1ccc2c(c1)OCO2 (stereo unspecified)	?	7%	0%	?
COc1ccc(C(=O)Nc2ccnn2C2CCN(Cc3ccccn3)CC2)cc1	5%	83%	28%	53%
OC(COc1ccc(-c2ccccc2)cc1)CN1CCCCC1 (stereo unspecified)	nt	-2%	nt	nt
CCCCn1c(N)c(N(CCOC)C(=O)CCCc2cccs2)c(=O)[nH]c1=O	-5%	13%	6%	2%
O=C(Nc1cccc(S(=O)(=O)NC2=NCCC2)c1)c1cn(-c2ccccc2)nc1-c1ccc(F)cc1	11µM*	12%	nt	nt
Cc1cc(NC(=O)CSc2nc3ccccc3c(=O)n2CCCC(=O)NCc2ccccc2)n[nH]1	-6%	58%	?	33%
CCCOc1ccccc1NC(=O)c1ccc(N)cc1	7.1µM*	-6%	20%	?
COc1ccc(Nc2cc(C)nc3ccc(C)cc23)cc1	nt	-16%	nt	nt
COc1ccc(-c2[nH]ncc2[C@@H]2C[C@H]3CN(Cc4ccccc4C)C(=O)[C@]34CCCN24)cc1	?	-9%	3.3µM*	6%
CC(C)(C)C(=O)Nc1ccccc1N1CCN(C(=O)c2ccc(Cl)cc2)CC1	?	-14%	10µM*	?
CC(=O)[C@]1(O)Cc2c(O)c3c(c(O)c2[C@@H](O[C@H]2C[C@H](N)[C@H](O)[C@H](C)O2)C1)C(=O)c1c(O)cccc1C3=O	nt	nt	2.4µM*	1.5µM*
OC(Cn1cncn1)(c1ccccc1)c1ccccc1	8%	-2%	7%	nt
SMILES	HCV inh	AMA1-RON2 inh	Pf growth 48h	Pf growth 96h
C/C=N/NC(=O)CCNC(=O)c1ccccc1	10%	55%	4%	6%
CC(C)N(C(=O)[C@H]1C[C@H](CC(=O)NCC23CC4CC(CC(C4)C2)C3)C(=O)N2CCc3c([nH]c4cc(CCC(=O)N(C)C)ccc34)[C@]12C)C(C)C	21%	3%	nt	nt
COc1ccc2oc3cc(NCCN(C)C)ccc3c(=O)c2c1	nt	18%	nt	nt
CC1CC(C)CN(CCCNC(=O)Cn2cccc2C(=O)c2ccccc2)C1 (stereo unspecified)	0%	-1%	-10%	-1%
CCn1cc([N+](=O)[O-])c(C(=O)N2N=C(c3ccc(Cl)c(Cl)c3)CC2c2ccccc2O)n1 (stereo unspecified)	?	-8%	3.7µM*	?
CCCCNc1c([N+](=O)[O-])cc(C)cc1[N+](=O)[O-]	?	19µM*	-14%	?
CC(C)Cc1nc2oc3c(NCCCN4CCOCC4)ncnc3c2c2c1CCC2	10µM*	-7%	?	?
CSc1ncccc1C(=O)OCC(=O)c1cccc(Br)c1	?	0%	2%	38%
CC(CCc1ccccc1)NC(=O)c1ccc(Br)cc1 (stereo unspecified)	-19%	4%	61%	?
COC(=O)[C@@H]1C[C@@]2(O)[C@H](O)[C@H](O)[C@H](O)C[C@H]2N1Cc1cc(OC)cc(OC)c1	18%[8.37 µM]	20%	38%	68%
CCOc1ccc(C(=O)n2cc(C(=O)OC)c3ccccc32)cc1	-26%	27%	3%	4%
Cc1ccc(C2CC(=O)c3cnc(N4CCN(c5ccccc5)CC4)nc3C2)cc1 (stereo unspecified)	-5%	8%	0%	nt
COc1ccc(CN(CCN(C)C)Cc2ccccc2)c(OC)c1	-5%	?	13µM*	nt
CN(C)S(=O)(=O)c1cc(NC(=O)CSc2nn(-c3ccc(Cl)cc3)c(=S)s2)ccc1Cl	6.3µM*	15%	?	?
COc1cccc(CN(C)CC(O)COc2cc(Cl)ccc2Cl)c1 (stereo unspecified)	?	1%	10µM*	?
Cc1[nH]c2ccc(C(=O)O)cc2c1C	17%	-3%	nt	1%
CCN1CCN(C(=O)C(Cc2ccccc2)NC(=O)c2ccc(Cl)c(S(=O)(=O)N(C)C)c2)CC1 (stereo unspecified)	-2%	-5%	nt	nt
c1ccc2c(-c3nc(C4CCCCC4)no3)cc(-c3ccncc3)nc2c1	8.9µM*	1%	2.6µM*	?
O=C(NCCOC12CC3CC(CC(C3)C1)C2)c1cccc(Br)c1	?	4%	9.3µM*	4.1µM*
O=C(Nc1ccc(OC(F)F)cc1)c1cc(S(=O)(=O)N2CCCCC2)ccc1N1CCOCC1	-10%	-7%	?	4.7µM*
Cc1ccc(NC(=O)C2(c3ccccc3)CC2(Cl)Cl)cc1C (stereo unspecified)	-11%	-2%	?	?
CCC(=O)N[C@@H]1C=C[C@@H](CC(=O)NCc2ccccc2F)O[C@@H]1CO	nt	-5%	nt	nt
CCOc1ccc(-c2nnc(N(CC)C(=O)C3CCC3)s2)cc1	?	-6%	?	6.6µM*
O=c1c2c3c(sc2n(CCN2CCCC2)c(=O)n1Cc1ccco1)CCCCC3	10µM*	-17%	?	4%
COc1ccc(Oc2ccc(S(=O)(=O)N3CCCCC3)cc2S(=O)(=O)N2CCCCC2)cc1	?	-3%	10µM*	?
COC(=O)c1cc(OC)c(OC)cc1NC(=O)c1cc(C(C)(C)C)oc1C	6%	-1%	2.9µM*	?
